PubChem BioAssay
Activity calls are given as the source filed them.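 The calls were made as follows, unless noted: active = normalized viability below 100% at a tested concentration; inactive = the rest.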 *1 amine or outer side, *2 acyl side, *3 side chain or, on linkers, in order; H or OH if unused. Where a SMILES comes first, the peptide text is derived from it. Bridges are numbered along the chain shown (N, C = ends). Roman numbers before positions name the chains, in order. [ ]: non-standard residue; d: D form. Hexamethylenediamine = C(CCCN[*:2])CCN[*:1]; Dip = N[C@H](C(=O)O)C(c1ccccc1)c1ccccc1; Chg = N[C@H](C(=O)O)C1CCCCC1; NMeA = CN[C@@H](C)C(=O)O

Legend:
[1] = ovarian cancer cell viability with rucaparib, profiling panel, oncology-focused library, rucaparib conditional (AID 1508598); conditions: patient-derived ovarian cancer cells, CellTiter-Glo viability, 144 h, stronger effect = lower value
[2] = kinase inhibitors against Plasmodium liver-stage infection, cell-based, known kinase inhibitor set, luminescence, hepatoma host viability (AID 624392; call rule not given here;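 also: infected cells incubated roughly two days before readout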); conditions: Plasmodium liver stage in hepatoma cells, luciferase luminescence, concentration not given here; liver cell % of control: measured here: host liver cell viability; parasite % of control: stronger effect = lower value
[3] = modulators of glucocorticoid suppression of NF-kB, cell-based, luciferase, IL-1B stimulus, dexamethasone (AID 624486; call rule not given here;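 as to percent of negative control (+Dex): 100% = mean signal of vehicle control wells on the plate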); conditions: NF-kB luciferase reporter, IL-1B + dexamethasone, luminescence; percent of negative control (+Dex): actives lie on both sides, concentration not given here; z-score: measured here: IL-1B alone, no Dex
[4] = kinase inhibitors altering Pseudomonas killing of worms, whole organism (AID 651566; call rule not given here;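 also: tested at 14 µM; sign flipped so higher z means a lower ratio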); conditions: C. elegans killed by P. aeruginosa, survival ratio
[5] = activators of macrophage pro-inflammatory response, cell-based, murine, luminescence (AID 652131; call rule not given here); conditions: murine macrophage pro-inflammatory reporter, stronger effect = higher value
[6] = survival rescue of mitochondrial mutant cells in low glucose, primary screen, MELAS cybrids, Rieske KO mouse fibroblasts, CellTiter-Glo (AID 1508586;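 active = mean z-score across replicates of 1.96 or higher in either the MELAS or the Rieske mutant cell line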;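 also: z relative to plate mean and SD of compound and empty wells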)
[7] = at 0.000305 µM, OCI-C5x cells, with rucaparib 10 µM, 100% = cells with rucaparib alone
[8] = at 0.000305 µM, OCI-C5x cells, without rucaparib
[9] = at 0.000305 µM, OCI-P5x cells, with rucaparib 20 µM, 100% = cells with rucaparib alone
[10] = at 0.000305 µM, OCI-P5x cells, without rucaparib
[11] = at 0.00122 µM, OCI-C5x cells, with rucaparib 10 µM, 100% = cells with rucaparib alone
[12] = at 0.00122 µM, OCI-C5x cells, without rucaparib
[13] = at 0.00122 µM, OCI-P5x cells, with rucaparib 20 µM, 100% = cells with rucaparib alone
[14] = at 0.00122 µM, OCI-P5x cells, without rucaparib
[15] = at 0.00488 µM, OCI-C5x cells, with rucaparib 10 µM, 100% = cells with rucaparib alone
[16] = at 0.00488 µM, OCI-C5x cells, without rucaparib
[17] = at 0.00488 µM, OCI-P5x cells, with rucaparib 20 µM, 100% = cells with rucaparib alone
[18] = at 0.00488 µM, OCI-P5x cells, without rucaparib
[19] = at 0.0195 µM, OCI-C5x cells, with rucaparib 10 µM, 100% = cells with rucaparib alone
[20] = at 0.0195 µM, OCI-C5x cells, without rucaparib
[21] = at 0.0195 µM, OCI-P5x cells, with rucaparib 20 µM, 100% = cells with rucaparib alone
[22] = at 0.0195 µM, OCI-P5x cells, without rucaparib
[23] = at 0.0781 µM, OCI-C5x cells, with rucaparib 10 µM, 100% = cells with rucaparib alone
[24] = at 0.0781 µM, OCI-C5x cells, without rucaparib
[25] = at 0.0781 µM, OCI-P5x cells, with rucaparib 20 µM, 100% = cells with rucaparib alone
[26] = at 0.0781 µM, OCI-P5x cells, without rucaparib
[27] = at 0.313 µM, OCI-C5x cells, with rucaparib 10 µM, 100% = cells with rucaparib alone
[28] = at 0.313 µM, OCI-C5x cells, without rucaparib
[29] = at 0.313 µM, OCI-P5x cells, with rucaparib 20 µM, 100% = cells with rucaparib alone
[30] = at 0.313 µM, OCI-P5x cells, without rucaparib
[31] = at 1.25 µM, OCI-C5x cells, with rucaparib 10 µM, 100% = cells with rucaparib alone
[32] = at 1.25 µM, OCI-C5x cells, without rucaparib
[33] = at 1.25 µM, OCI-P5x cells, with rucaparib 20 µM, 100% = cells with rucaparib alone
[34] = at 1.25 µM, OCI-P5x cells, without rucaparib
[35] = at 5 µM, OCI-C5x cells, with rucaparib 10 µM, 100% = cells with rucaparib alone
[36] = at 5 µM, OCI-C5x cells, without rucaparib
[37] = at 5 µM, OCI-P5x cells, with rucaparib 20 µM, 100% = cells with rucaparib alone
[38] = at 5 µM, OCI-P5x cells, without rucaparib
[39] = MELAS cybrid survival, CellTiter-Glo 48 h, stronger effect = higher value
[40] = Rieske KO mouse fibroblast survival, CellTiter-Glo 72 h

Structure (SMILES): COc1cc2c(cc1O)CC[C@@H]1[C@H]2CC[C@]2(C)[C@H](O)CC[C@@H]12
- viability [1, 7]: 113% (inactive)
- viability [1, 8]: 107% (inactive)
- viability [1, 9]: 106% (inactive)
- viability [1, 10]: 96.3% (active)
- viability [1, 11]: 116% (inactive)
- viability [1, 12]: 111% (inactive)
- viability [1, 13]: 99.4% (active)
- viability [1, 14]: 104% (inactive)
- viability [1, 15]: 119% (inactive)
- viability [1, 16]: 118% (inactive)
- viability [1, 17]: 109% (inactive)
- viability [1, 18]: 108% (inactive)
- viability [1, 19]: 103% (inactive)
- viability [1, 20]: 105% (inactive)
- viability [1, 21]: 95.3% (active)
- viability [1, 22]: 105% (inactive)
- viability [1, 23]: 105% (inactive)
- viability [1, 24]: 105% (inactive)
- viability [1, 25]: 102% (inactive)
- viability [1, 26]: 104% (inactive)
- viability [1, 27]: 124% (inactive)
- viability [1, 28]: 107% (inactive)
- viability [1, 29]: 106% (inactive)
- viability [1, 30]: 105% (inactive)
- viability [1, 31]: 107% (inactive)
- viability [1, 32]: 96.8% (active)
- viability [1, 33]: 104% (inactive)
- viability [1, 34]: 66.5% (active)
- viability [1, 35]: 124% (inactive)
- viability [1, 36]: 101% (inactive)
- viability [1, 37]: 98.9% (active)
- viability [1, 38]: 97.5% (active)

Structure (SMILES): CN[C@@H](C)C(=O)N[C@H](C(=O)N1CCC[C@H]1C(=O)N[C@H](C(=O)NCCCCCCNC(=O)[C@@H](NC(=O)[C@@H]1CCCN1C(=O)[C@@H](NC(=O)[C@H](C)NC)C1CCCCC1)C(c1ccccc1)c1ccccc1)C(c1ccccc1)c1ccccc1)C1CCCCC1 (I: H-[NMeA][Chg]P[Dip] / II: H-[NMeA][Chg]P[Dip]; linker I:C-II:C via Hexamethylenediamine)
- viability [1, 7]: 121% (inactive)
- viability [1, 8]: 115% (inactive)
- viability [1, 9]: 85.6% (active)
- viability [1, 10]: 93.2% (active)
- viability [1, 11]: 119% (inactive)
- viability [1, 12]: 106% (inactive)
- viability [1, 13]: 95.3% (active)
- viability [1, 14]: 94.9% (active)
- viability [1, 15]: 129% (inactive)
- viability [1, 16]: 111% (inactive)
- viability [1, 17]: 83.7% (active)
- viability [1, 18]: 94.7% (active)
- viability [1, 19]: 115% (inactive)
- viability [1, 20]: 108% (inactive)
- viability [1, 21]: 81.4% (active)
- viability [1, 22]: 99.5% (active)
- viability [1, 23]: 110% (inactive)
- viability [1, 24]: 112% (inactive)
- viability [1, 25]: 39.3% (active)
- viability [1, 26]: 85.3% (active)
- viability [1, 27]: 114% (inactive)
- viability [1, 28]: 116% (inactive)
- viability [1, 29]: 19.6% (active)
- viability [1, 30]: 54.1% (active)
- viability [1, 31]: 96.9% (active)
- viability [1, 32]: 105% (inactive)
- viability [1, 33]: 13.6% (active)
- viability [1, 34]: 21.5% (active)
- viability [1, 35]: 89.4% (active)
- viability [1, 36]: 120% (inactive)
- viability [1, 37]: 0.911% (active)
- viability [1, 38]: 7.49% (active)

Structure (SMILES): COC(=O)Nc1nc2ccc(Sc3ccc(NC(=O)Nc4cc(C(F)(F)F)ccc4F)cc3)cc2[nH]1
- liver cell % of control [2]: 136%
- parasite % of control [2]: 195% (inactive)
- percent of negative control (+Dex) [3]: 96.5% (inactive)
- z-score [3]: -0.175
- z-score [4]: -0.56 (inactive)
- z-score [5]: 1.3 (inactive)
- z-score [6, 39]: -0.309 (inactive)
- z-score [6, 40]: -0.32

Structure (SMILES): COc1cccc2c1C(=O)c1c(O)c3c(c(O)c1C2=O)C[C@@](O)(C(C)=O)C[C@H]3O[C@H]1C[C@H](N)[C@H](O)[C@H](C)O1
- viability [1, 7]: 118% (inactive)
- viability [1, 8]: 110% (inactive)
- viability [1, 9]: 110% (inactive)
- viability [1, 10]: 105% (inactive)
- viability [1, 11]: 123% (inactive)
- viability [1, 12]: 101% (inactive)
- viability [1, 13]: 99.8% (active)
- viability [1, 14]: 101% (inactive)
- viability [1, 15]: 125% (inactive)
- viability [1, 16]: 152% (inactive)
- viability [1, 17]: 99.2% (active)
- viability [1, 18]: 94.6% (active)
- viability [1, 19]: 198% (inactive)
- viability [1, 20]: 201% (inactive)
- viability [1, 21]: 84.2% (active)
- viability [1, 22]: 43% (active)
- viability [1, 23]: 180% (inactive)
- viability [1, 24]: 105% (inactive)
- viability [1, 25]: 74.4% (active)
- viability [1, 26]: 26.5% (active)
- viability [1, 27]: 101% (inactive)
- viability [1, 28]: 5.28% (active)
- viability [1, 29]: 25.9% (active)
- viability [1, 30]: 10.5% (active)
- viability [1, 31]: 2.76% (active)
- viability [1, 32]: 1.21% (active)
- viability [1, 33]: 15.7% (active)
- viability [1, 34]: 5.33% (active)
- viability [1, 35]: 2.96% (active)
- viability [1, 36]: 1.85% (active)
- viability [1, 37]: 4.23% (active)
- viability [1, 38]: 3.15% (active)

Structure (SMILES): COc1cc2ncn(-c3cc(OCc4ccccc4Cl)c(C(N)=O)s3)c2cc1OC
- liver cell % of control [2]: 147%
- parasite % of control [2]: 37.4% (inactive)
- percent of negative control (+Dex) [3]: 112% (inactive)
- z-score [3]: 0.395
- z-score [4]: -0.73 (inactive)
- z-score [5]: -0.517 (inactive)
- z-score [6, 39]: 0.0989 (inactive)
- z-score [6, 40]: -0.32

Structure (SMILES): CS(=O)(=O)CCNCc1ccoc1-c1ccc2ncnc(Nc3ccc(OCc4ccccc4)cc3)c2c1
- liver cell % of control [2]: 97.4%
- parasite % of control [2]: 112% (inactive)
- percent of negative control (+Dex) [3]: 80% (inactive)
- z-score [3]: -0.675
- z-score [4]: 0.33 (inactive)
- z-score [5]: 3.01 (inactive)
- z-score [6, 39]: 0.221 (inactive)
- z-score [6, 40]: -0.404
